Screening results (PubChem)
Most compounds without a hit are left out; they make up all but 19% or so of the library.
uPA generation – cell surface uPA generation inhibition | hit rate 0.31% among 330,000 | AID 540303 | Potency, µM (top dose mostly 38.3 µM), for the others: top-dose activity change, negative = inhibition, actives largely listed as inhibitors | cell surface uPA generation assay, qHTS; active means well fitted inhibition curve with a large enough effect; inconclusive means small, poorly fitted or top-dose-only effect; inactive means no such curve, though single readings can be large or run the other way; tested in mouse RAW 264.7 cells; further: potency means the concentration at half of the fitted maximal effect; nearly all actives have a fitted effect of over 55% in size
HT1080NT lethal – kills 2HG-producing HT-1080-NT fibrosarcoma cells | Potency, µM (doses to about 46.1 µM), without a hit: at the highest dose activity, negative = less viability, hits mostly cytotoxic | HT-1080-NT fibrosarcoma viability, CellTiter-Glo ATP luminescence, 48 h | AID 686970 | hit rate 1.6% among 360,000;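 further: NT is the 2HG producing partner of a matched IDH1 knockdown line; potency means the concentration at half of the fitted maximal effect; 0% = DMSO-treated cells and -100% = media-only wells without cells; nearly all actives have a fitted effect of over 55% in size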
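Compounds were tested in concentration-response format on HT-1080-NT cells for 48 hours at 37 degrees C. Cell viability came from CellTiter-Glo luminescence; curves were classified by r2, response magnitude and activity.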
DT40 TDP1 CPT – growth inhibition of DT40 Tdp1-/-;hTDP1 cells with camptothecin (screen for TDP1 inhibitors); hit rate 12% among 420,000; Potency, µM (highest dose often 46.2 µM), without a hit: at the highest dose activity change, negative = growth inhibition, usual class: inhibitors; chicken DT40 Tdp1-/-;hTDP1 cells + 20 nM CPT, ATP luminescence, 48 h; further: potency means the concentration at half of the fitted maximal effect; nearly all actives have a fitted effect of over 55% in size
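Cell growth measured by CellTiter-Glo luminescence after a minimum 48 h, 37 C compound exposure with 20 nM CPT in Tdp1-knockout DT40 cells stably expressing hTDP1, seeded 400/well; qHTS titration format.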
TDP1 cell noCPT – qHTS for Inhibitors of human tyrosyl-DNA phosphodiesterase 1 (TDP1): qHTS in cells in absence of CPT; DT40 Tdp1-/- hTDP1 cells, no CPT, ATP luminescence, 48 h; hit rate 15% among 420,000; Potency, µM (top dose mostly 46.2 µM), without a hit: at the top dose activity change, negative = growth inhibition, hits mostly inhibitors; AID 686978, 2013; further: potency means the concentration at half of the fitted maximal effect; nearly all actives have a fitted effect of over 55% in size
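Chicken DT40 Tdp1-/- cells stably complemented with human TDP1 were seeded at 400 cells/well with DMSO in place of 20 nM camptothecin. After compound pinning, cells grew at least 48 hr at 37 °C; viability read by CellTiter-Glo luminescence.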
IL-1B inflam inh – blocks inflammasome-driven IL-1 beta release | activity change, % at 57.5 µM | hit rate 4.7% among 360,000 | THP-1 LPS/ATP IL-1B secretion, AlphaLISA, 16 h; stronger effect = lower value; in the data active means activity change below about -50%; inconclusive means mostly about -30% to -49%
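Secreted IL-1B measured by AlphaLISA bead assay after 16 h compound exposure of THP-1 cells; compounds (final up to 57.5 uM) added 1 h before LPS (250 ng/mL) and ATP (1.25 mM) stimulation; lower signal means less secretion.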
HT1080 IDH1KD tx – kills HT-1080 cells with IDH1 knockdown; HT-1080 IDH1 knockdown viability, ATP luminescence, 48 h; Potency, µM (highest dose often 46.1 µM), without a hit: top-dose activity, negative = toxicity, actives largely listed as cytotoxic; hit rate 2% among 360,000; AID 686971;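 further: potency means the concentration at half of the fitted maximal effect; 0% = DMSO wells and -100% = cell-free medium wells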
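After a 2 h attachment period, IDH1KD HT-1080 cells took pin-transferred compound for 48 h at 37 °C; ATP-based luminescence after 10 min room-temperature reagent incubation reported viability.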
Active calls of the source: *; ? = inconclusive; · = no result given; [ ] = remark or other dose. Unless noted, the call rests on the fitted dose curve; in most records, active means well fitted curve in the direction sought with a large enough effect; inconclusive means small, poorly fitted or top-dose-only effect, or another doubt; inactive means no such curve, though single readings can be large; an effect the other way counts as inactive or inconclusive. Unless noted, on the % scale 0 is the no-effect control and ±100 the full control effect.

SMILES	uPA generation	HT1080NT lethal	DT40 TDP1 CPT	TDP1 cell noCPT	IL-1B inflam inh	HT1080 IDH1KD tx
CCN(CC)c1ccc(/C=N/NC(=O)c2cccc(S(=O)(=O)N3CCOCC3)c2)c(O)c1	-10%	?	4.1µM*	5.8µM*	200	?
CCOc1cc(N2CCOCC2)c(OCC)cc1NC(=O)C(C)Oc1ccccc1 (configuration not stated)	0%	-15%	?	13µM*	-2	-22%
CSCCC(NS(=O)(=O)c1ccc2c(c1)oc(=O)n2C)C(=O)NCc1ccc(F)cc1 (configuration not stated)	·	·	-5%	-4%	·	·
O=C(CS(=O)(=O)c1cccc2nsnc12)Nc1ccccc1Cl	·	·	2%	-24%	·	·
c1ccc2c(-c3nc(C4CCCCC4)no3)cc(-c3ccncc3)nc2c1	·	3%	?	23µM*	-17	7%
COC[C@@H]1CCCN1c1ccc2c(c1)O[C@H](COCc1ccccc1)CN([C@H](C)c1ccccc1)S2(=O)=O	·	12%	?	21µM*	16	-2%
O=C(c1cccc(NC2=NC3CS(=O)(=O)CC3S2)c1)N1CCN(c2cccc(Cl)c2)CC1 (configuration not stated)	9%	-1%	?	?	-15	5%
CCOc1ccc(C2CC(c3ccc(OC)c(OC)c3)n3nc(N)nc3N2)cc1 (configuration not stated)	10%	0%	-22%	-24%	16	0%
CCCNCC(O)Cn1c2ccccc2n2c(=O)cc(C)c(C#N)c12 (configuration not stated)	-7%	2%	?	?	-24	1%
CC(=O)Nc1ccc(NS(=O)(=O)c2cccc3ccccc23)cc1	·	-5%	?	-18%	9	?
CCc1nc2nc(C)c(NS(=O)(=O)c3ccc(Cl)s3)c(=O)n2[nH]1	3%	-1%	10%	-4%	42	7%
Cc1ccccc1CCNC(=O)Cn1ccc2cc(S(=O)(=O)N3CCCC3)ccc21	4%	-8%	18µM*	?	5	-19%
O=C(CC1C(=O)NCCN1Cc1cccc(C(F)(F)F)c1)NC1CCCCCC1 (configuration not stated)	?	1%	-4%	?	-13	1%
CC(C)Oc1ccccc1-c1nc(SCC(=O)c2ccc(F)cc2)n[nH]1	·	·	21µM*	16µM*	·	·
CN1CCN(c2nc(-c3ccoc3)nc3ccccc23)CC1	·	·	3%	-14%	·	·
Cc1ccccc1C(=O)N1CCC(C(=O)Nc2ccc(S(=O)(=O)N3C(C)CCCC3C)cc2)CC1 (configuration not stated)	?	-1%[9.24 µM]	12µM*	10µM*	?	?
COc1ccc(OC)c(NC(=O)N2CCC(N3CCN(Cc4ccc(F)cc4)C(=O)C3=O)CC2)c1	·	·	6%	5%	·	·
CCc1cccc(C)c1NC(=O)C(C)Sc1nc2c(c(=O)[nH]1)CCCC2 (configuration not stated)	·	·	-10%	?	·	·
COc1ccc(NC(=S)N2CCC(NC(=O)C3CCCCC3)CC2)cc1	0%	14%	-14%	?	-1	17%
O=C(C[n+]1ccc(/C=C/c2c[nH]c3ccccc23)c2ccccc21)c1ccccc1	·	·	-8%	?	·	·
CC(Oc1ccccc1)C(=O)N[C@@H]1C(=O)N2C(C(=O)O)C(C)(C)S[C@H]12 (some centres not stated)	·	·	-1%	8%	·	·
COc1cccc(NC(=O)COc2cccc(-n3cnnn3)c2)c1	3%	5%	1%	11%	0	6%
Cc1nc([N+](=O)[O-])cn1CC(=O)Nc1ccc(F)c(Cl)c1	-1%	16%	-3%	-3%	40	-2%
O=C(Nc1ccc(C(=O)N2CCN(c3cccc(Cl)c3)CC2)cc1)c1nsc2ccccc12	·	·	?	13µM*	·	·
CC(C)(C)CC(=O)Nc1nnc(SCC(=O)N2CCCCC2)s1	0%	5%	-19%	?	16	14%
SMILES	uPA generation	HT1080NT lethal	DT40 TDP1 CPT	TDP1 cell noCPT	IL-1B inflam inh	HT1080 IDH1KD tx
Cc1cc(N2CCN(C(=O)c3ccco3)CC2)nc(-c2ccccc2)n1	5%	-6%	?	18µM*	?	6%
C=CCN1[C@@H](Cc2ccccc2)COCCS1(=O)=O	6%	4%	-20%	-24%	-1	2%
CC(C)(C)n1nnnc1C(c1cc2cc3c(cc2[nH]c1=O)OCCO3)N1CCSCC1 (configuration not stated)	-16%	-1%	-23%	-15%	-51*	12%
CCOC(=O)c1cnc(Nc2nc3ccccc3o2)nc1CSc1nnc(C)s1	6%	-20%	3.3µM*	2.6µM*	31	-1%
CC(C)CN(CC(C)C)C(=O)CCCC(=O)N(CC(C)C)CC(C)C	2%	2%	?	16µM*	-25	-1%
CCOc1ccc(C(=O)COC(=O)c2c(-c3ccccc3)noc2C)cc1	-4%	?	?	21µM*	29	?
O=C(Nc1ccc(Cl)cc1Cl)c1cc(S(=O)(=O)N2CCC3(CC2)OCCO3)ccc1F	·	·	16µM*	16µM*	·	·
CCOC(=O)c1c(C)[nH]c(C)c1C(=O)COC(=O)[C@@H](NC(=O)c1ccccc1OCC)C(C)C	·	?	?	21µM*	-5	-8%
CCOc1ccc2ccccc2c1/C=N/NC(=O)CNC(=O)Cc1ccccc1	-18%	0%	18µM*	1%	-17	-1%
Cc1ccc(S(=O)(=O)Oc2cccc(/C=N/n3cnnc3)c2)cc1	?	-18%	8.2µM*	8.2µM*	17	-29%
CCN(CC)CCN(C(=O)c1ccc2c(c1)OCCO2)c1nc2cc(C)cc(C)c2s1	-30%	-5%	15µM*	?	-57*	-17%
CC(NC(=O)Cc1ccccc1)c1ccccc1 (configuration not stated)	18%	5%	3%	1%	5	0%
O=C(c1ccccc1)c1c2c(cc3sc4ccccc4[n+]13)-c1cccc3cccc-2c13	0%	?	4.6µM*	2.3µM*	-108*	?
